# Screens (PubChem)
# Cruzain inh Det: cruzain (T. cruzi) inhibition with detergent | purified cruzain, Z-FR-AMC fluorescence, 0.01% Triton | Potency, µM, inactives show max response, negative = inhibition, most hits filed as inhibitors | 200,000 tested, 0.43% active | AID 1478;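 also: plate controls were neutral wells for no effect and buffer without enzyme for full effect; nearly all actives have a fitted effect of over 40% in size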
# Target sequence (P25779 123-467 limits assumed): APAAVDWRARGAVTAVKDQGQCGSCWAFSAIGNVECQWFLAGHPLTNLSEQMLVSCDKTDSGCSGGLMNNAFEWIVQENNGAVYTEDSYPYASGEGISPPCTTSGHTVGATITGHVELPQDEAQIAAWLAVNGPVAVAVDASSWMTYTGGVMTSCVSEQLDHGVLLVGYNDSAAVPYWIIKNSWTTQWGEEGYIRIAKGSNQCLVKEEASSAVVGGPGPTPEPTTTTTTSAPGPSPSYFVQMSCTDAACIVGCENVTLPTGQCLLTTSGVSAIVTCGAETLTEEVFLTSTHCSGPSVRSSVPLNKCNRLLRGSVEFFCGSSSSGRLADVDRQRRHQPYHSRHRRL
#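 Sodium acetate buffer (100 mM, pH 5.5) containing 5 mM DTT and 0.01% Triton X-100 hosted 1.5 nM cruzain and test compound for 15 min at room temperature. Cleavage of 2 uM Z-FR-AMC was then tracked by fluorescence.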
# Cruzain inh noDet: blocks cruzain activity in detergent-free assay; purified cruzain, Z-FR-AMC fluorescence, no detergent; 200,000 tested, 2.3% active; Potency, µM, for the others: max response, negative = inhibition, actives largely listed as inhibitors;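 also: plate controls were enzyme without inhibitor for no effect and buffer without enzyme for full effect; nearly all actives have a fitted effect of over 40% in size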
#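 Detergent-free condition (0.00005% Triton X-100) in acetate buffer pH 5.5 with DTT. 1.5 nM enzyme and compound were pre-mixed 15 min, then 2 uM Z-FR-AMC substrate added; reaction progress from fluorescence change between first and third reads (60 s).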
# * hit, by the source's call; u = inconclusive; ! = repeats disagree. This is a sample that favours compounds with a hit; in the whole collection about 2.5% have one here. Calls follow the shape of the dose curve; as a rule, active = well fitted curve in the direction sought with a large enough effect; inconclusive = small, poorly fitted or top-dose-only effect, or another doubt; inactive = no such curve, though single readings can be large; an effect the other way counts as inactive or inconclusive. Potency is read from the fitted curve at half-maximal effect.
SMILES,Cruzain inh Det,Cruzain inh noDet
Cc1ccc(NC(=O)c2noc3c2CC(C(C)(C)C)CC3)cc1 (stereo unspecified),4.5%,12.6µM*
Cc1nc(NC(=O)c2ccccc2)sc1-c1csc(Nc2ccc(Cl)cc2)n1,6.6%,3.98µM*
CC1(C)CC2CC(C)(CN2C(=O)COC(=O)c2cc(Cl)cc(Cl)c2N)C1 (stereo unspecified),-8.2%,0.1%
CCOC(=O)c1sc2ccccc2c1S(=O)(=O)N1CCN(c2cccc(C)c2C)CC1,-2.3%,12.6µM*
O=C(/C=C/c1ccc(Br)cc1)c1ccc(NC(=O)c2ccco2)cc1,-5.9%,-12.2%
COc1cccc2c1Oc1ncccc1N(c1ccc(C(=O)NCc3cccc(C)c3)s1)C2,-3.8%,-16.2%
CC(=O)c1sc(N/N=C\c2ccc(Br)cc2)nc1C,-12.5%,u
COc1ccc(NS(=O)(=O)c2ccc(OC)c(N(C)S(=O)(=O)c3ccc(Cl)cc3)c2)cc1,-1.1%,-20.8%
O=C(/C=C1\NC2(CCCC2)Cc2ccccc21)C(=O)N/N=C/c1ccccc1O,0.7%,25.1µM*
CC(=O)Oc1ccc(C(=O)[C@H]2[C@H]3C(=O)N(c4cccc5ccccc45)C(=O)[C@H]3[C@@H]3C=CC=NN32)cc1,-5.5%,23.0%
O=C(Cc1ccc(Br)cc1)NC1CCCCC1,-5.6%,4.2%
Cc1ccc(S(=O)(=O)c2nnn3c2nc(N2CCC(C)CC2)c2cc(Cl)ccc23)cc1C,-4.1%,u
Cc1sc2nc(SCC(=O)NCc3ccco3)n(Cc3ccccc3)c(=O)c2c1C,-3.3%,3.9%
Cc1ccc(-c2nnn(CC(=O)N3c4ccccc4CCc4ccccc43)n2)cc1,-3.7%,u
Cc1cccc(CCNC(=O)c2ccc3c(c2)nc2n3CCCCC2)c1,-1.2%,-6.1%
CC(C)[C@H](NC(=O)OC(C)(C)C)c1nnc(S(=O)(=O)Cc2c(F)cccc2Cl)o1,3.55µM*,5.01µM*
COc1ccccc1C(=O)NCC(c1ccc(N(C)C)cc1)N1CCc2ccccc21 (stereo unspecified),-11.2%,u
C=Cc1ccc(CN2C(=O)c3ccccc3Sc3ccc(C(=O)OCc4ccco4)cc32)cc1,-2.4%,12.6µM*
CCN1CCc2nc3sc(C(=O)c4ccccc4)c(N)c3cc2C1,-10.1%,-8.6%
CN(C)c1ccc(CNC(=O)c2cccc(NC(=O)N3CCSc4ncccc43)c2)cc1,-18.1%,-22.1%
COc1ccc(/C=C(\NC(=O)c2ccccc2)C(=O)NC2CCCCC2)cc1,-2.9%,-7.1%
C#CCOc1c(Cl)cc(/C=N/NC(N)=S)cc1OCC,2µM*,0.631µM*
COc1cc(/C=C(/C#N)C(=O)NCCc2c[nH]c3ccccc23)ccc1OCc1ccccc1F,5.1%,7.94µM*
O=c1cc(-c2cccc(O)c2O)oc2ccccc12,-7.4%,3.9%
CCOc1ccc(Cl)cc1S(=O)(=O)N1CCN(c2ccc(F)cc2)CC1,-4.2%,0.0%
SMILES,Cruzain inh Det,Cruzain inh noDet
COc1ccccc1/C=C(/CC(=O)NCc1ccc2c(c1)OCO2)c1nc2ccccc2s1,-4.0%,15.8µM*
COCCNc1ccc(-c2nc(-c3ccco3)no2)cc1[N+](=O)[O-],-2.6%,3.16µM*
COc1ccccc1NC(=S)NC(=O)c1ccc(-c2ccc(Cl)cc2)o1,-2.9%,u
O=C(COC(=O)c1ccc(-c2nnc(-c3ccccc3)o2)cc1)c1ccccc1,-1.5%,7.94µM*
Cc1ccc(CN2CCSc3ccc(C(=O)NCc4ccc(OC(C)C)cc4)cc32)cc1,-5.0%,3.2%
CCOc1cc(/C=N/NC(N)=S)cc(Br)c1OCc1ccccc1C,3.16µM*,1µM*
COC(=O)c1ccccc1NC(=O)NCc1ccc2c(c1)OCO2,1.4%,-9.2%
CCOc1ccc2nc(N3CCCC(C(=O)Nc4cc(Cl)c(OC)cc4OC)C3)sc2c1 (stereo unspecified),1.7%,-12.8%
COc1cc2c(cc1NC(=O)C(C)N1CCN(S(=O)(=O)c3ccc(C)c(C)c3)CC1)oc1ccccc12 (stereo unspecified),1.8%,7.94µM*
CCC1(c2ccc(F)cc2)NC(=O)N(CC(=O)Nc2ccc(-c3nc4ccc(C)cc4s3)cc2)C1=O (stereo unspecified),-11.1%,12.6µM*
COc1ccccc1N1CCN(C(=O)c2cc3c(=O)n(C)c4ccccc4c3s2)CC1,-2.3%,7.8%
Cc1ccc(C)c(-c2ccc(C(=O)O)o2)c1,8.0%,3.7%
Cn1cc(/C=C2/SC(=O)N(CC(=O)Nc3ccc4c(c3)OCO4)C2=O)c2ccccc21,-1.2%,25.1µM*
O=C(CSc1nc2ccccc2c(=O)n1-c1ccccc1)NCc1ccc2c(c1)OCO2,0.7%,-0.6%
COc1cc(OC)c(/C=N/NC(N)=S)cc1Br,0.178µM*,0.251µM*
COc1ccccc1CCNC(=O)c1ccc2c(c1)c(C)c(C)n2Cc1ccc(Cl)cc1,3.0%,12.6µM*
COc1ccc(C2=C(CN(C)C)C(c3ccccc3)c3ccccc3O2)cc1 (stereo unspecified),-0.4%,6.0%
COC(=O)c1c(-c2cccs2)csc1NC(=O)c1cc(OC)cc(OC)c1,-5.9%,-5.0%
CC1=Nn2c(nnc2-c2cc(-c3ccccc3)n[nH]2)SC1,-0.5%,6.1%
COc1cccc(-n2c(SCC(=O)Nc3ccc4c(c3)OCO4)nc3c([nH]c4ccccc43)c2=O)c1,-4.2%,15.8µM*
COc1cccc(-n2c(SCC(=O)c3ccccc3)nc3c([nH]c4ccccc43)c2=O)c1,2.8%,2.0%
CCC(=O)Oc1oc(-c2ccccc2)nc1C=Nc1ccccc1OC,-17.7%,-15.1%
COc1ccccc1OCCn1c(NC(=O)c2ccccc2Cl)nc2ccccc21,-6.5%,20µM*
CCc1nnc(NC(=O)c2ccc(S(=O)(=O)N3CCCCC3C)cc2)s1 (stereo unspecified),2.9%,-5.1%
Cc1ccccc1CNC(=O)Nc1ccc2c(c1)N(C)C(=O)c1ccccc1S2,-1.7%,u
SMILES,Cruzain inh Det,Cruzain inh noDet
CCN(CC)C(=O)C1=C(C)Nc2nc3ccccc3n2C1c1ccc(Br)cc1 (stereo unspecified),-3.5%,11.6%
CC(/C=N/NC(=O)c1cc(-c2cccnc2)nc2c1c(C)nn2-c1ccccc1)=C\c1ccccc1,-4.4%,12.6µM*
Cc1ccc2oc(C(=O)NCC(c3ccc(Cl)cc3)N3CCOCC3)c(C)c2c1 (stereo unspecified),-8.1%,u
Clc1nc(Nc2ccccc2)nc(Nc2ccccc2)n1,-5.8%,-7.7%
CCn1c(NC(=O)C2CCCCC2)nc2ccccc21,-4.5%,-25.1%
Cc1ccc(-c2nnn(CC(=O)N(c3ccc(F)cc3)C(C(=O)NC(C)(C)C)c3ccco3)n2)o1 (stereo unspecified),1.9%,9.4%
CC(CNC(=O)c1ccc(CSc2nc3ccncc3n2Cc2cccc(F)c2)cc1)c1ccccc1 (stereo unspecified),-5.6%,3.6%
CN(C)c1ccc(/C=C/C=C2/SC(=S)N(c3ccccc3)C2=O)cc1,-2.9%,7.94µM*
Cc1ccccc1CS(=O)(=O)c1nnc([C@H](CC(C)C)NC(=O)OC(C)(C)C)o1,12.6µM*,25.1µM*
Cc1ccc(NC(=O)/C(=C\c2ccc([N+](=O)[O-])cc2)NC(=O)c2ccccc2)cc1,-1.0%,4.7%
COc1ccc(S(=O)(=O)N(CCc2ccccc2)CC(=O)NCc2ccccc2)cc1OC,-3.7%,u
